Source: PubChem BioAssay (National Center for Advancing Translational Sciences (NCATS))
This is a sample that favours compounds with a hit; in the whole collection about 1.2% have one here.
Pin1 inhibitor: human Pin1 inhibition; Q13526; Pin1 FP peptide displacement, HiFluor488, 10 min; Potency, µM (top dose mostly 115 µM), hits mostly inhibitors; 0.009% of 390,000 active; active = well fitted inhibition curve with a large enough effect in the polarisation, with a control signal flat, not every such curve was filed as active; inconclusive = small, poorly fitted or top-dose-only effect, or effect the other way, or a change in a side signal; inactive = no such curve, though single readings can be large or run the other way; the % refers to the polarisation
PGK inhibitor: blocks T. brucei phosphoglycerate kinase. Potency, µM (top dose mostly 57.5 µM), usual class: inhibitors. PGK/GAPDH coupled, Kinase-Glo luminescence, 60 min. 0.043% of 380,000 active; also: nearly all actives have a fitted effect of over 60% in size
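Luminescent ATP detection (Kinase-Glo Plus) follows a 60-minute room-temperature incubation, with wells lacking PGK as controls. Buffer: 100 mM TEA (pH 7.6), 5 mM MgCl2, 0.01% Tween-20. Coupling enzyme GAPDH (100 nM final) supplies unstable 1,3-BPG in-well.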
hERG WT inh: blocks the wildtype human KCNH2 potassium channel. U2OS, BacMam KCNH2, thallium flux FluxOr; active compounds read low. activity change, % at 1.84 µM. 0.37% of 340,000 active. AID 720551;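 active = maximum activity change below -70%; inconclusive = maximum activity change between -70% and -50%; inactive = maximum activity change above -50%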
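U2OS cells transduced with wild-type KCNH2 virus are loaded with FluxOr dye for 45 min, and thallium flux is measured in kinetic reads before and after stimulation buffer. Rate constants are normalized to DMSO controls.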
KAT2A inh: inhibitors of human GCN5L2 histone acetyltransferase. Q92830. 0.21% of 390,000 active. GCN5L2 HAT assay, ThioGlo1 CoA-SH fluorescence. Potency, µM (titrated, usually from 58.9 µM), hits mostly inhibitors
Target sequence (Q92830 whole entry, looked up): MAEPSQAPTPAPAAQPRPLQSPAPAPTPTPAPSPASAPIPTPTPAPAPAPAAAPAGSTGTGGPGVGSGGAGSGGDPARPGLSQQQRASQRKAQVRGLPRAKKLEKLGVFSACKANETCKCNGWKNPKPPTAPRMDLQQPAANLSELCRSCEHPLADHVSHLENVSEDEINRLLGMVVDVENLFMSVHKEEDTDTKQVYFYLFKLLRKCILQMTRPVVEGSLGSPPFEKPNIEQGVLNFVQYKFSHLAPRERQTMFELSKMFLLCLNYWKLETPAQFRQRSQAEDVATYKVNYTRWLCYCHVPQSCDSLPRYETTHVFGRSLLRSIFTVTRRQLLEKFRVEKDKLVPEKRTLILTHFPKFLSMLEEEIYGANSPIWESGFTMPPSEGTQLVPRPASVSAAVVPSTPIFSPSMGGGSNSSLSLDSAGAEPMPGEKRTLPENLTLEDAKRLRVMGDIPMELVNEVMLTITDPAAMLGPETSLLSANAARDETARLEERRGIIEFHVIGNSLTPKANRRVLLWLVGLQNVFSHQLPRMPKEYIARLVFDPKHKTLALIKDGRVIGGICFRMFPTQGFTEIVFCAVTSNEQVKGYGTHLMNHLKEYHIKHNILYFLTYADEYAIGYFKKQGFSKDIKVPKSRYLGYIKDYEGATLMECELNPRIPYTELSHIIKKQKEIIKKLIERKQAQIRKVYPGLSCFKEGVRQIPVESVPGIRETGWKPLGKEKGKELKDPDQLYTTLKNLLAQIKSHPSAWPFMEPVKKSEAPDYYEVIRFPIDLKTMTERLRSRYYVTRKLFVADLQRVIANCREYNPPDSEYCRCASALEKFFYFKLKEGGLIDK
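qHTS, 1536-well. 20nM enzyme, pH 7.5 HEPES/EDTA/Tween-20 buffer; 15 min compound preinc., RT. Start: 75uM H3(1-25), 70uM AcCoA, 50uM ThioGlo1. Read Ex340/Em540 at t=0 (autofluorescence flag) and t=20 min.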
KCNH2 3.1 inh: inhibitors of human KCNH2 3.1 potassium channel isoform | activity change, % (tested at about 1.8 µM) | 0.95% of 340,000 active | U2OS KCNH2 3.1, thallium flux FluxOr; active compounds read low | AID 720553;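 active = maximum activity change below -70%; inconclusive = maximum activity change from -70% to -50%; inactive = maximum activity change above -50%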;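 also: thallium influx rate constant from kinetic fluorescence after stimulation buffer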
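Steps: virus added to U2OS suspension (4 h, RT, dark); medium with 10% FBS added, cells plated, 37 C overnight; FluxOr/Red40 loading buffer 45 min RT; stimulation buffer, 2 min kinetic read; rate constant normalized.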
RGS4 inhibitor: human RGS4 inhibition. Transcreener GDP fluorescence polarization, RGS4-accelerated GTP hydrolysis. Potency, µM (series often up to 114 µM), actives largely listed as inhibitors. 0.039% of 390,000 active; also: nearly all actives have a fitted effect of over 75% in size
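MLSMR compounds (23 nl, pin-transferred) preincubated 10 min at room temperature with a 500nM (2x) first reagent, then RGS4 at 900nM (2x) plus Transcreener GDP mix added; fluorescence polarization (620/688 nm) read before and after 90 min at 30 °C.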
Of the large screens only hits and unclear results are named; the others gave an inactive call; ! = not confirmed by another sample. Unless noted, calls follow the shape of the dose curve; as a rule, active = well fitted curve in the direction sought with a large enough effect; inconclusive = small, poorly fitted or top-dose-only effect, or another doubt; inactive = no such curve, though single readings can be large; an effect the other way counts as inactive or inconclusive.

Cc1ccc(C)c(CN2CCC(CNC(=O)Nc3ccc(Br)cc3F)CC2)c1	KAT2A inh inconclusive, KCNH2 3.1 inh -71
COc1cccc(NC(=O)c2ccnc(N3CCC(C(=O)NCc4ccccc4OC)CC3)c2)c1	KCNH2 3.1 inh -109
COc1ccc(-c2csc(N)n2)cc1F	hERG WT inh -123.5
COc1ccc(C)cc1S(=O)(=O)N1CCC(C(=O)NCCC2=CCCCC2)CC1	none
COc1cccc(CN2CCN(C(c3ccccc3)c3ccccc3)CC2)c1O	KCNH2 3.1 inh -74.1
N=C1/C(=C\c2ccc(-c3cc(Cl)cc(Cl)c3)o2)C(=O)N=C2SC=C(c3ccccc3)N12	none
CC(C)CNC(=O)CCCc1c[nH]c2ccccc12	hERG WT inh -70.4
CN(C)CCCN(C(=O)CCc1ccccc1)c1nc2c(F)cccc2s1	KCNH2 3.1 inh -70.7
Cc1ccc(NCC(=O)N=Nc2c(O)[nH]c3ccc([N+](=O)[O-])cc23)cc1	Pin1 inhibitor inconclusive, KAT2A inh inconclusive
Nc1ccc(-c2nc3ccc(-c4nc5ccc(N)cc5[nH]4)cc3[nH]2)cc1	KAT2A inh inconclusive, RGS4 inhibitor 27µM (no result: Pin1 inhibitor, PGK inhibitor, hERG WT inh, KCNH2 3.1 inh)
O=C1C=C(NCC2CCCO2)C2(CCCCC2)O1 (configuration not stated)	KCNH2 3.1 inh -79
CCCCc1nn2c(=O)cc(COC(=O)c3ccco3)nc2s1	none (no result: hERG WT inh, KCNH2 3.1 inh)
O=C(NCCCN1CCN(Cc2ccccc2Cl)CC1)Nc1ccccc1	none (no result: KCNH2 3.1 inh)
COCCSc1ccccc1C(=O)N1CCOCC1	KCNH2 3.1 inh -86
COC(=O)c1[nH]c2ccccc2c1NC(=O)CN1CCN(C/C=C/c2ccccc2)CC1	hERG WT inh -93.9, KCNH2 3.1 inh -96.4
O=C(Nc1ccccc1)Nc1ncc([N+](=O)[O-])s1	none
Cc1ccc(/C(N)=N/OC(=O)c2cccs2)cc1	hERG WT inh -176.2, KCNH2 3.1 inh -185.1
CCC(CC)C(=O)NCc1nc2cccnc2n1Cc1ccc(F)cc1	none (no result: hERG WT inh, KCNH2 3.1 inh)
CCCCOc1nnc(-c2ccc(OCC)cc2)c2ccccc12	none (no result: hERG WT inh, KCNH2 3.1 inh)
COc1ccccc1CNC(=O)C1CCCN(c2cnccn2)C1 (configuration not stated)	none
Nc1cc(OC(=O)c2cccs2)nn1S(=O)(=O)c1ccc(F)cc1	Pin1 inhibitor inconclusive, KCNH2 3.1 inh -212.4
COc1ccccc1NC(=O)Cn1c(=O)n(-c2cccc(C)c2)c(=O)c2c1c1cc(C)ccc1n2C	none (no result: hERG WT inh, KCNH2 3.1 inh)
Cc1cccc(C)c1NC(=O)CNC(=O)Cc1c[nH]c2ccccc12	hERG WT inh -106.0
Cc1ccc(-n2c(-c3ccccc3)c[nH]c2=S)cc1	RGS4 inhibitor inconclusive
O=C(c1ccccc1F)N1CCN(c2ccc([N+](=O)[O-])c3ncccc23)CC1	RGS4 inhibitor inconclusive
O=C(CCc1nnc2ccc(NCc3ccccc3)nn12)NC1CCCC1	KCNH2 3.1 inh -75.4
S=C(NCc1ccc(Cl)cc1)NC1CCN(Cc2ccccc2)CC1	KCNH2 3.1 inh -75.7
CCN(CC)S(=O)(=O)c1ccc(-c2cn3ccccc3n2)cc1	hERG WT inh -100 (no result: Pin1 inhibitor, KAT2A inh, RGS4 inhibitor)
COC(=O)CCC(=O)OC1(C)C(=O)C=C2C=C(C3CC3)N(CCCOC(C)C)C=C2C1=O (configuration not stated)	Pin1 inhibitor inconclusive, KCNH2 3.1 inh -86
O=C(NCc1ccccc1)C12CN(Cc3ccccc3)CC1C(c1ccc([N+](=O)[O-])cc1)=NO2 (configuration not stated)	KCNH2 3.1 inh -77
CCOc1ccc2nc(N(CCN(CC)CC)C(=O)/C=C/c3cccs3)sc2c1	hERG WT inh inconclusive, KCNH2 3.1 inh -80.5
Cc1ccc(-c2[nH]ncc2CNCc2ccccc2)cc1	none (no result: PGK inhibitor, hERG WT inh, KAT2A inh, KCNH2 3.1 inh)
OC(CN1CC=C(/C=C/c2ccc(Br)cc2)CC1)c1ccccc1 (configuration not stated)	KCNH2 3.1 inh -92.7
COc1ccc(NC(=O)c2cccc(S(=O)(=O)N3CCc4ccccc43)c2)c(OC)c1	hERG WT inh -89 (no result: Pin1 inhibitor, KAT2A inh, RGS4 inhibitor)
Cc1ccc(-c2nnc3n2N=C(c2ccccc2)CS3)cc1	none
COc1ccc(NC(=O)Cn2cnc3ccc(S(=O)(=O)N4CCC(C)CC4)cc3c2=O)cc1OC	none (no result: hERG WT inh, KCNH2 3.1 inh)
Cc1ccc(CNC(=O)C23CN(Cc4ccccc4)CC2C(c2cccc([N+](=O)[O-])c2)=NO3)cc1 (configuration not stated)	KAT2A inh inconclusive, KCNH2 3.1 inh -72
S=c1[nH]cc(-c2ccccc2)n1-c1ccccc1	KAT2A inh 3.55µM, RGS4 inhibitor inconclusive
COc1ccc(C)cc1S(=O)(=O)NCCC1=CCCCC1	hERG WT inh -257
O=C(NC(=S)N(CCc1ccccc1)CCc1ccccc1)c1ccco1	hERG WT inh -123
COc1ccc(-c2cc3ccc(O)c(CN4CCN(CCO)CC4)c3oc2=O)cc1OC	Pin1 inhibitor inconclusive, KAT2A inh 17.8µM (no result: PGK inhibitor, hERG WT inh, KCNH2 3.1 inh)
O=C1Oc2ccccc2C(=O)C1C(CC(O)c1ccc(-c2ccc(Br)cc2)cc1)c1ccccc1 (configuration not stated)	KAT2A inh 22µM (no result: Pin1 inhibitor, PGK inhibitor, hERG WT inh, KCNH2 3.1 inh, RGS4 inhibitor)
COc1ncc2nc(-c3cccs3)c(=O)n(-c3ccccc3)c2n1	KAT2A inh 39.8µM (no result: Pin1 inhibitor, PGK inhibitor, hERG WT inh, KCNH2 3.1 inh, RGS4 inhibitor)
O=C(Nc1ccccc1SCC1CSc2nc3ccccc3c(=O)n21)c1ccccc1 (configuration not stated)	none
CS(=O)(=O)c1ccc(C(=O)OCC#CCSc2nnc(-c3cccc4ccccc34)o2)cc1	none (no result: PGK inhibitor, hERG WT inh, KAT2A inh, KCNH2 3.1 inh, RGS4 inhibitor)
O=C(CN1CCN(c2ccc(O)cc2)CC1)NC(c1ccccc1)c1ccccc1	none
COc1ccc(NS(=O)(=O)c2ccc3c(c2)[C@H]2C=CC[C@H]2[C@@H](c2ccc(C(=O)O)cc2)N3)cc1	PGK inhibitor 28µM!, KAT2A inh inconclusive, RGS4 inhibitor inconclusive (no result: Pin1 inhibitor)
O=C(Nc1ncc2c(n1)-c1ccccc1CC2)c1ccc(Cl)cc1	none
Cc1ccccc1CC1CCN(CCCNC(=O)Nc2ccccc2)CC1	KCNH2 3.1 inh -80
O=C(CN1CCCCCC1)NC(c1ccccc1)c1ccccc1	KCNH2 3.1 inh -82
OC[C@H]1OC(O)[C@H](O)[C@@H](O)[C@@H]1O (some centres not stated)	none (no result: Pin1 inhibitor, PGK inhibitor, hERG WT inh, KCNH2 3.1 inh, RGS4 inhibitor)
O=C(C1=NN(c2ccccc2)C2C(=O)N(c3ccc(Cl)cc3)C(=O)C12)c1ccccc1 (configuration not stated)	Pin1 inhibitor inconclusive
COc1ccc(-n2cnc3cc(C(=O)NC4CCCCCC4)ccc32)cc1	none (no result: hERG WT inh, KCNH2 3.1 inh)
COc1ccc(-n2c(=O)c(-c3ccccc3)nc3cnc(N4CCN(C)CC4)nc32)cc1	none (no result: Pin1 inhibitor, PGK inhibitor, hERG WT inh, KCNH2 3.1 inh, RGS4 inhibitor)
